Pol kappa inh: DNA polymerase kappa (human) inhibition; purified Pol kappa, fluorescent DNA synthesis assay, 10 min; Potency, µM (series often up to 107 µM), hits mostly inhibitors; 0.53% of 400,000 active; AID 588579
Target sequence (Q9UBT6 whole entry, looked up): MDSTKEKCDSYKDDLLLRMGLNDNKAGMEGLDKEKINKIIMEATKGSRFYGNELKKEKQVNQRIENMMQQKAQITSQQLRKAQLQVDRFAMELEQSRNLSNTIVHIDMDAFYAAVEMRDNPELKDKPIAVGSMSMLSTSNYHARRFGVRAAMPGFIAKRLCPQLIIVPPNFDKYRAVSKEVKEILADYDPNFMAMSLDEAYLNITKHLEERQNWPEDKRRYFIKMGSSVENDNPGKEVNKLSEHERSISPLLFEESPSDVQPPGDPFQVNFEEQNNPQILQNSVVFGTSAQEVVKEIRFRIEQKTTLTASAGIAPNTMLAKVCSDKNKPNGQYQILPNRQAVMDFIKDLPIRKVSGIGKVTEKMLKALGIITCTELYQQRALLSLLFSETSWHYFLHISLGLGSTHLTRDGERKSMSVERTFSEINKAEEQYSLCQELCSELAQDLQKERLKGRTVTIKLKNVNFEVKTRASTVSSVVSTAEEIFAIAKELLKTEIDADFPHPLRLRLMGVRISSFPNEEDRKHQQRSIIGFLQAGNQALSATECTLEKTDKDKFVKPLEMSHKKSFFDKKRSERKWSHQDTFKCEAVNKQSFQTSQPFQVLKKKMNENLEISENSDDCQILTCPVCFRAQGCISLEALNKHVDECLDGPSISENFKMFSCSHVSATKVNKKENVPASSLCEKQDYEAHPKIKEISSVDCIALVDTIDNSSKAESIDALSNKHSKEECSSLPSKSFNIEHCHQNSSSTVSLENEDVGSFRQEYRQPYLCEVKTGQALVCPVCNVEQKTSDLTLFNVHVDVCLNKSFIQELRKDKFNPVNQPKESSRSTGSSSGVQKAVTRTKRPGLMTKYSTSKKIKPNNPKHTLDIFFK
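Inhibition of 10 nM Pol kappa is measured by a fluorescent read-out at 0 and 10 min following addition of 50 nM substrate (final), with a 15-min room-temperature compound preincubation.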
WRN inhibitor: inhibitors of human WRN helicase; 0.46% of 360,000 active; Potency, µM (doses to about 114 µM), most hits filed as inhibitors; AID 651768; WRN helicase unwinding, fluorescent forked duplex, kinetic; also: nearly all actives have a fitted effect of over 55% in size
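Fluorescence dequenching readout, ex 525 nm/em 598 nm, kinetic mode: forked duplex DNA (100 nM final) with adjacent fluorophore and quencher unwound by WRN (20 nM final) with 2 mM ATP. Compound preincubation 15 min, room temperature.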
POLI inh: inhibitors of human DNA polymerase iota | Potency, µM (series often up to 115 µM), actives largely listed as inhibitors | 1% of 390,000 active | Pol iota fluorescent replication assay, 10 min | Q9UNA4
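Fluorescent replication assay read twice, at 0 min and 10 min after adding 50 nM (final) substrate. Enzyme (10 nM) and compounds were first incubated 15 min at room temperature; enzyme-free buffer wells were negative controls.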
POLB inh: blocks human DNA polymerase beta activity. P06746. Pol beta primer extension/strand displacement, fluorescence kinetic. Potency, µM (highest dose often 114 µM), usual class: inhibitors. 1.3% of 340,000 active. AID 485314
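Pol beta (10 nM) and compounds were preincubated 15 min at room temperature, then 50 nM substrate (final) started primer extension/strand displacement. Reads were taken at 0 and 10 min; concentration-response data were fitted to a four-parameter Hill equation.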
POLH inh: DNA polymerase eta (human) inhibition; 1.2% of 390,000 active; Potency, µM (titrated, usually from 114 µM), actives largely listed as inhibitors; Q9Y253; recombinant Pol eta, fluorescent DNA replication assay
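Fluorescent replication assay: 50 nM final substrate added after a 15 min room-temperature compound preincubation with 10 nM enzyme. Signal taken at 0 min and again at 10 min.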
FEN1 inh: inhibitors of human flap endonuclease 1; P39748; Recombinant FEN1 flap cleavage, fluorescence, 15 min; Potency, µM (highest dose often 114 µM), actives largely listed as inhibitors; 0.35% of 390,000 active; also: nearly all actives have a fitted effect of over 65% in size
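Compounds are tested as a concentration series against 10 nM FEN1; after a 15 min room-temperature preincubation, 50 nM substrate starts cleavage, with plate reads at 0 and 15 min. Normalized responses are fitted by a Hill equation.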
A number is an active result; - = inactive; ? = inconclusive; . = no result shown; ! = a repeat was not active; [ ] = remark or other dose. Only some compounds are listed: those with a hit (about 2.4% of all), similar ones and a draw of the others. Calls follow the shape of the dose curve; as a rule, active = well fitted curve in the direction sought with a large enough effect; inconclusive = small, poorly fitted or top-dose-only effect, or another doubt; inactive = no such curve, though single readings can be large; an effect the other way counts as inactive or inconclusive.

SMILES	Pol kappa inh	WRN inhibitor	POLI inh	POLB inh	POLH inh	FEN1 inh
CC(C)(C)n1ncc2c(=O)n(Cc3ccc(F)cc3Cl)cnc21	-	.	-	.	.	-
O=C(C=Cc1ccccc1)c1cc(Br)ccc1O	-	-	-	.	-	-
Nc1cccn2c(-c3ccc(Cl)c(Cl)c3)cnc12	-	-	13µM	-	-	-
COc1cccc2c1C(=O)c1c(O)c3c(c(O)c1C2=O)C[C@@](O)(C(=O)CO)C[C@@H]3O[C@H]1C[C@H](N)[C@H](O)[C@H](C)O1	27µM!	56µM	-	8.9µM	45µM	-
Clc1ccc(N=c2ssnc2Cl)cc1	-	79µM	?	-	-	-
C[C@@H]1C(=O)O[C@H]2C[C@@]34[C@H]5C[C@@H](C(C)(C)C)[C@]36[C@H](OC(=O)[C@H]6O)O[C@]4(C(=O)O5)[C@]21O	-	.	.	.	.	.
CCOc1ccc(NC(=O)CSc2nc(NS(=O)(=O)c3ccc(C)cc3)cc(=O)[nH]2)cc1	40µM	-[11.6 µM]	22µM	-	-	-
O=C(COC(=O)C1(c2ccc(F)cc2)CCCC1)NCc1ccco1	-	-	-	39.8µM	-	-
Cc1ccc(C)c(-n2c(N)c(C#N)c3nc4ccccc4nc32)c1	-	.	25µM	-	-	-
Cc1ccc(CNC(=O)c2ccc3c(=O)[nH]c4c(C(=O)NCC5CCCO5)sc(=S)n4c3c2)cc1 (configuration not stated)	-	-	-	-	-	?
COc1cc(/C=N/NC(N)=O)cc([N+](=O)[O-])c1O	?	-	-	?	50µM	-
CCCCCCCCc1nnc(NC(=O)c2ccco2)s1	-	-	-	35µM	-	-
O=C(/C=C/c1ccco1)Nc1cc(Cl)ccc1C(=O)O	?	-	?	22µM	10µM	-
COc1cc2c(NC3CCN(C)CC3)nc(N3CCCN(C)CC3)nc2cc1OCCCCCCN(C)C	-	.	?	.	.	22.4µM
COc1c(N2CCNC(C)C2)c(F)cc2c(=O)c(C(=O)O)cn(C3CC3)c12 (configuration not stated)	-	.	-	.	.	?
COc1ccc(C2CC(=O)Nc3c2c(=O)[nH]c2nc4ccccc4n32)cc1 (configuration not stated)	-	.	-	-	-	-
CC(=O)Nc1cccc(-c2cc(C)c3cc4c(cc3n2)OCO4)c1	-	-	?	40µM	-	?
CC1CN(c2ccccc2)C(=O)CS1 (configuration not stated)	-	-	?	45µM	20µM	-
COc1cc(C(=O)N/N=C/c2cc([N+](=O)[O-])cs2)cc(OC)c1OC	-	-	-	-	-	-
CCOC(=O)CNC(=O)Nc1nnc(-c2ccc(OCC)cc2)o1	-	-	-	79µM	-	-
COc1ccc(CNc2ncnc3ccc(-c4c(C)noc4C)cc23)c(OC)c1	-	.	.	.	.	.
Brc1cccc[n+]1Cc1ccc(C[n+]2ccccc2Br)cc1	-	.	-	.	.	-
COc1cc(C(=O)NC2CCN(C)CC2)ccc1Nc1ncc2c(n1)N(CCc1ccccc1)CCC(=O)N2C	-	-	-	.	-	50µM
CN(C)c1ccc(-c2nn3c(-c4cc(-c5ccccc5)n[nH]4)nnc3s2)cc1	-	.	-	.	.	-
COc1ccc(NC(=O)CCCn2cnc3ccccc3c2=O)c(OC)c1	-	-	-	-	-	-
SMILES	Pol kappa inh	WRN inhibitor	POLI inh	POLB inh	POLH inh	FEN1 inh
O=C(O)c1ccc(Nc2nc(-c3ccc([N+](=O)[O-])cc3)nc3ccccc23)cc1	-	-[11.6 µM]	?	56µM	?	?
OCC(O)CS (configuration not stated)	-	.	.	.	.	.
Cc1c(/C=C2\SC(=Nc3cccc(C(=O)O)c3)NC2=O)c2ccccc2n1C	-	-[11.6 µM]	?	?	79.4µM	?
COc1ccc(C(c2c(C)[nH]n(-c3ccccc3)c2=O)c2c(C)[nH]n(-c3ccccc3)c2=O)cc1OC	-	?	1.3µM	-	-	?
CCCN1CNc2c(c(=O)[nH]c(=S)n2CCc2cccs2)C1	-	.	-	.	.	-
CCOc1nc(N=C(N)N)nc2c(C)cccc12	-	-[11.6 µM]	-	-	-	44.7µM

High-throughput results (PubChem)
